Holding throughout (conditions): treatment time: 24 h
Experiment [1] concerns A549-CANX-COX4. The experiment is described as follows: lowest phenotypically active concentration; higher = less potent. The procedure, abridged: (§1)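 The reporter lines, fifteen in total and built by gene editing in A549, HepG2 and WPMY1 cells, used BFP for segmentation alongside GFP and RFP/FusionRed markers. Each was treated at 0.3, 1, 3 or 9 µM for 24 h in four wells and then imaged live, with live-cell features normalised to solvent control wells. Deviation meant ≥3 of 4 wells beyond the 95th percentile of control Euclidean distances; reproducibility meant a median replicate Pearson correlation above the 95th percentile of non-replicates. Only conditions meeting both were scored as phenotypically active.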

Experiment [2] deals with A549-TP53BP1-CLTA. Described as above. The procedure, abridged:
as §1

The test system of experiment [3] is HepG2-ACTB-RAB5A. The description is as above. Put shortly: as §1
The subject of experiment [4] is HepG2-CANX-COX4. Described as above. The procedure, abridged: as §1
In experiment [5] the test system is HepG2-GM130-SQSTM1. The experiment is described as above. Put shortly:
as §1

Experiment [6] has as its system HepG2-TP53BP1-CLTA. The description is as above. The procedure, abridged:
as §1

Experiment [7] concerns HepG2-TUBA1B-RELA. Described as above. The procedure, abridged:
as §1

The subject of experiment [8] is WPMY1-ACTB-RAB5A. Described as above. The procedure, abridged:
as §1

Experiment [9] deals with WPMY1-CANX-COX4. The experiment is described as above. The procedure, abridged: as §1
The test system of experiment [10] is WPMY1-GM130-SQSTM1. The experiment is described as above. The procedure, abridged: as §1
The test system of experiment [11] is WPMY1-TP53BP1-CLTA. The description is as above. The procedure, abridged:
as §1

For experiment [12], the system named is WPMY1-TUBA1B-RELA. The experiment is described as above. The procedure, abridged: as §1
The subject of experiment [13] is A549-CANX-COX4. Kind of experiment: phenotypically active (imaging signature differs from DMSO and reproducible) at any of 0.3-9 uM (binary (1 = active, 0 = inactive)); higher = active. Put shortly: as §1
For experiment [14], the system named is A549-TP53BP1-CLTA. The description is as above. The procedure, abridged: as §1
Experiment [15] has as its system HepG2-ACTB-RAB5A. The experiment is described as above. The procedure, abridged: as §1
The subject of experiment [16] is HepG2-CANX-COX4. The experiment is described as above. The procedure, abridged:
as §1

For experiment [17], the system named is HepG2-GM130-SQSTM1. Described as above. Put shortly: as §1
In experiment [18] the test system is HepG2-TP53BP1-CLTA. The experiment is described as above. The procedure, abridged: as §1
Experiment [19] deals with HepG2-TUBA1B-RELA. The experiment is described as above. The procedure, abridged:
as §1

The test system of experiment [20] is WPMY1-ACTB-RAB5A. The description is as above. Put shortly:
as §1

For experiment [21], the system named is WPMY1-CANX-COX4. The description is as above. Put shortly:
as §1

Experiment [22] relates to WPMY1-GM130-SQSTM1. The experiment is described as above. The procedure, abridged: as §1
Experiment [23] relates to WPMY1-TP53BP1-CLTA. The experiment is described as above. The procedure, abridged: as §1
Experiment [24] deals with WPMY1-TUBA1B-RELA. The experiment is described as above. Put shortly: as §1
For a further experiment, the system named is A549-ACTB-RAB5A. The experiment is described as above. The procedure, abridged:
as §1

The test system of experiment [25] is A549-GM130-SQSTM1. The description is as above. Put shortly:
as §1

A further experiment deals with A549-TUBA1B-RELA. The experiment is described as above. The procedure, abridged:
as §1

Experiment [26] relates to A549-GM130-SQSTM1. Kind of experiment: lowest phenotypically active concentration; higher = less potent. The procedure, abridged:
as §1

For the molecule `C=C(C)[C@H]1Cc2c(ccc3c2O[C@@H]2COc4cc(OC)c(OC)cc4[C@@H]2C3=O)O1` [Rotenone], the “lowest phenotypically active concentration” value in the experiment with A549-CANX-COX4 [1], in the experiment with A549-TP53BP1-CLTA [2], in the experiment on HepG2-ACTB-RAB5A [3], in the experiment on HepG2-CANX-COX4 [4], in the experiment on HepG2-GM130-SQSTM1 [5] and in the experiment with HepG2-TP53BP1-CLTA [6] was at most 0.3 µM each time. The “lowest phenotypically active concentration” value is at most 0.3 µM with HepG2-TUBA1B-RELA [7]; at most 0.3 µM in the experiment on WPMY1-ACTB-RAB5A [8]; 1 µM in the experiment on WPMY1-CANX-COX4 [9]; 1 µM with WPMY1-GM130-SQSTM1 [10]; at most 0.3 µM with WPMY1-TP53BP1-CLTA [11]; 1 µM with WPMY1-TUBA1B-RELA [12]. In addition, the phenotypically active in the experiment with A549-CANX-COX4 [13], in the experiment on A549-TP53BP1-CLTA [14], in the experiment with HepG2-ACTB-RAB5A [15], in the experiment with HepG2-CANX-COX4 [16], with HepG2-GM130-SQSTM1 [17] and with HepG2-TP53BP1-CLTA [18] was 1 (active) each time. Further, the phenotypically active with HepG2-TUBA1B-RELA [19], in the experiment with WPMY1-ACTB-RAB5A [20], in the experiment on WPMY1-CANX-COX4 [21], in the experiment on WPMY1-GM130-SQSTM1 [22], in the experiment on WPMY1-TP53BP1-CLTA [23] and in the experiment on WPMY1-TUBA1B-RELA [24] was 1 (active) in each case.
In the case of `C[C@@H]1C[C@@H]([C@H](O)CC2CC(=O)NC(=O)C2)C(=O)[C@@H](C)C1` [Cycloheximide], the “lowest phenotypically active concentration” value is at most 0.3 µM in the experiment on A549-CANX-COX4 [1]; at most 0.3 µM with A549-TP53BP1-CLTA [2]; at most 0.3 µM in the experiment on HepG2-ACTB-RAB5A [3]; at most 0.3 µM with HepG2-CANX-COX4 [4]; at most 0.3 µM with HepG2-GM130-SQSTM1 [5]; 3 µM with HepG2-TP53BP1-CLTA [6]. Besides, the “lowest phenotypically active concentration” value is at most 0.3 µM with HepG2-TUBA1B-RELA [7]; 1 µM in the experiment with WPMY1-ACTB-RAB5A [8]; at most 0.3 µM in the experiment on WPMY1-CANX-COX4 [9]; at most 0.3 µM in the experiment with WPMY1-GM130-SQSTM1 [10]; at most 0.3 µM with WPMY1-TP53BP1-CLTA [11]; at most 0.3 µM in the experiment with WPMY1-TUBA1B-RELA [12]. In addition, the phenotypically active with A549-CANX-COX4 [13], with A549-TP53BP1-CLTA [14], with HepG2-ACTB-RAB5A [15], in the experiment with HepG2-CANX-COX4 [16], in the experiment on HepG2-GM130-SQSTM1 [17] and with HepG2-TP53BP1-CLTA [18] was 1 (active) each time. For the same molecule, the phenotypically active with HepG2-TUBA1B-RELA [19], in the experiment with WPMY1-ACTB-RAB5A [20], with WPMY1-CANX-COX4 [21], in the experiment on WPMY1-GM130-SQSTM1 [22], in the experiment with WPMY1-TP53BP1-CLTA [23] and in the experiment with WPMY1-TUBA1B-RELA [24] was 1 (active) throughout.
For `C[C@H]1CC[C@@H]2N(C1)C[C@H]1[C@@H]3C[C@H]4[C@@H](CC(=O)[C@H]5C[C@@H](O)CC[C@@]54C)[C@@H]3CC[C@H]1[C@]2(C)O` [Imperialine], the “lowest phenotypically active concentration” value with WPMY1-ACTB-RAB5A [8] and in the experiment on WPMY1-CANX-COX4 [9] was at most 0.3 µM each time. In addition, the phenotypically active with A549-ACTB-RAB5A, in the experiment on A549-CANX-COX4 [13], with A549-GM130-SQSTM1 [25], with A549-TP53BP1-CLTA [14], in the experiment on A549-TUBA1B-RELA and in the experiment on HepG2-ACTB-RAB5A [15] was 0 (inactive) throughout. Also, the phenotypically active is 0 (inactive) with HepG2-CANX-COX4 [16]; 0 (inactive) in the experiment on HepG2-GM130-SQSTM1 [17]; 0 (inactive) with HepG2-TP53BP1-CLTA [18]; 0 (inactive) in the experiment on HepG2-TUBA1B-RELA [19]; 1 (active) in the experiment with WPMY1-ACTB-RAB5A [20]; 1 (active) in the experiment with WPMY1-CANX-COX4 [21]. The phenotypically active with WPMY1-GM130-SQSTM1 [22], with WPMY1-TP53BP1-CLTA [23] and with WPMY1-TUBA1B-RELA [24] was 0 (inactive) in each case.
As to `CCN(CC)CCN1C(=O)CN=C(c2ccccc2F)c2cc(Cl)ccc21` [flurazepam], the “lowest phenotypically active concentration” value with HepG2-CANX-COX4 [4] worked out at 1 µM. The phenotypically active in the experiment with A549-ACTB-RAB5A, in the experiment with A549-CANX-COX4 [13], with A549-GM130-SQSTM1 [25], in the experiment on A549-TP53BP1-CLTA [14], in the experiment on A549-TUBA1B-RELA and in the experiment on HepG2-ACTB-RAB5A [15] was 0 (inactive) throughout. Also, the phenotypically active with HepG2-CANX-COX4 [16] was 1 (active); in the experiment with HepG2-GM130-SQSTM1 [17] it was 0 (inactive); with HepG2-TP53BP1-CLTA [18], 0 (inactive); in the experiment on HepG2-TUBA1B-RELA [19] it was 0 (inactive); in the experiment on WPMY1-ACTB-RAB5A [20], 0 (inactive); with WPMY1-CANX-COX4 [21] it was 0 (inactive). The phenotypically active in the experiment on WPMY1-GM130-SQSTM1 [22], in the experiment on WPMY1-TP53BP1-CLTA [23] and in the experiment on WPMY1-TUBA1B-RELA [24] was 0 (inactive) each time.
As for `CN1C(=O)CN=C(c2ccccc2)c2cc(Cl)ccc21` [diazepam], the “lowest phenotypically active concentration” value with HepG2-ACTB-RAB5A [3] was 9 µM. Also, the phenotypically active is 0 (inactive) with A549-ACTB-RAB5A; 0 (inactive) in the experiment with A549-CANX-COX4 [13]; 0 (inactive) in the experiment with A549-GM130-SQSTM1 [25]; 0 (inactive) in the experiment with A549-TP53BP1-CLTA [14]; 0 (inactive) in the experiment with A549-TUBA1B-RELA; 1 (active) in the experiment with HepG2-ACTB-RAB5A [15]. Further, the phenotypically active in the experiment with HepG2-CANX-COX4 [16], in the experiment on HepG2-GM130-SQSTM1 [17], in the experiment on HepG2-TP53BP1-CLTA [18], with HepG2-TUBA1B-RELA [19], in the experiment on WPMY1-ACTB-RAB5A [20] and in the experiment on WPMY1-CANX-COX4 [21] was 0 (inactive) in each case. In addition, the phenotypically active in the experiment with WPMY1-GM130-SQSTM1 [22], in the experiment with WPMY1-TP53BP1-CLTA [23] and with WPMY1-TUBA1B-RELA [24] was 0 (inactive) throughout.
As for `CC(C)(C)c1cc(C=C(C#N)C#N)cc(Br)c1O`, in the experiment with A549-GM130-SQSTM1 [26], the “lowest phenotypically active concentration” value was 9 µM. Moreover, the phenotypically active in the experiment on A549-ACTB-RAB5A was 0 (inactive); with A549-CANX-COX4 [13] it was 0 (inactive); with A549-GM130-SQSTM1 [25], 1 (active); with A549-TP53BP1-CLTA [14], 0 (inactive); with A549-TUBA1B-RELA it was 0 (inactive); in the experiment with HepG2-ACTB-RAB5A [15], 0 (inactive). The phenotypically active in the experiment on HepG2-CANX-COX4 [16], with HepG2-GM130-SQSTM1 [17], in the experiment with HepG2-TP53BP1-CLTA [18], in the experiment on HepG2-TUBA1B-RELA [19], in the experiment with WPMY1-ACTB-RAB5A [20] and in the experiment with WPMY1-CANX-COX4 [21] was 0 (inactive) each time. The phenotypically active in the experiment on WPMY1-GM130-SQSTM1 [22], in the experiment on WPMY1-TP53BP1-CLTA [23] and in the experiment on WPMY1-TUBA1B-RELA [24] was 0 (inactive) in each case.

(Values after the supplement of paper PMC7411054.)
